Laboratory results reported in PubChem BioAssay AID1159580 (chemical genetic matrix, 2015).
Values joined by “and” are separate entries in the source; they are usually repeats but may differ in a detail not shown here. Identical values can stand only once. In all, about 5,500 compounds went through this assay and about 2,000 (36%) were called active. Roughly 18% stayed inconclusive and do not appear here. No stated cut-off is given here; in the data, active means normalized growth mostly below about 0.91 (no sharp cut-off); inconclusive means no clear call, values can overlap the other calls; inactive means mostly above about 0.92. This is one part of the list.

Experiment: chemical genetic growth profiling, strain panel (AID 1159580);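 further: tested at 20 µM; growth read once vehicle control cultures reached saturation at 30 °C; 1 = growth at the plate median or of vehicle wells; lower values mean less growth of the strain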
Settings: S. cerevisiae deletion strains, growth OD

Measured: normalized growth

CCc1nc(N)nc(N)c1-c1ccc(Cl)cc1
active: locus YDR069C, strain doa4, active compounds read low 0.898
inactive: locus YAL013W, strain DEP1, active compounds read low 1.02 | locus YAL021C, strain ccr4, active compounds read low 0.951 | locus YAL026C, strain drs2, active compounds read low 0.967 | locus YAL030W, strain snc1, active compounds read low 0.977 | locus YBL061C, strain skt5, active compounds read low 0.97 | locus YBR009C, strain hhf1, active compounds read low 0.997 | locus YBR021W, strain FUR4, active compounds read low 1.02 | locus YBR023C, strain chs3, active compounds read low 0.999 | locus YBR171W, strain sec66, active compounds read low 0.969 | locus YBR229C, strain ROT2, active compounds read low 1.01 | locus YBR231C, strain swc5, active compounds read low 0.971 | locus YBR279W, strain paf1, active compounds read low 0.994 | locus YCL011C, strain gbp2, active compounds read low 0.978 | locus YCL016C, strain dcc1, active compounds read low 0.997 | locus YCL029C, strain bik1, active compounds read low 0.988 | locus YCL061C, strain MRC1, active compounds read low 0.958 | locus YCL069W, strain vba3, active compounds read low 0.986 | locus YCR088W, strain abp1, active compounds read low 0.977 | locus YDL005C, strain med2, active compounds read low 0.972 | locus YDL035C, strain GPR1, active compounds read low 0.995 | locus YDL040C, strain nat1, active compounds read low 0.973 | locus YDL074C, strain BRE1, active compounds read low 0.987 | locus YDL101C, strain DUN1, active compounds read low 1 | locus YDL134C, strain PPH21, active compounds read low 1.01 | locus YDL185W, strain tfp1, active compounds read low 1 | locus YDL192W, strain arf1, active compounds read low 1 | locus YDR001C, strain nth1, active compounds read low 0.969 | locus YDR101C, strain arx1, active compounds read low 0.987 | locus YDR137W, strain rgp1, active compounds read low 1.02 | locus YDR150W, strain NUM1, active compounds read low 1.01 | locus YDR159W, strain sac3, active compounds read low 0.955 | locus YDR162C, strain NBP2, active compounds read low 1.01 | locus YDR195W, strain ref2 0.979 | locus YDR297W, strain sur2, active compounds read low 0.987 | locus YDR318W, strain mcm21, active compounds read low 0.976 | locus YDR334W, strain swr1, active compounds read low 0.936 | locus YDR335W, strain msn5, active compounds read low 0.973 | locus YDR388W, active compounds read low 0.974 | locus YDR392W, strain spt3, active compounds read low 1.02 | locus YDR502C, strain sam2, active compounds read low 0.996 | locus YEL003W, strain gim4, active compounds read low 0.97 | locus YEL037C, strain rad23, active compounds read low 0.969 | locus YEL061C, strain CIN8 (second series), active compounds read low 0.966 | locus YEL061C, strain CIN8, active compounds read low 1.01 | locus YER015W, strain faa2, active compounds read low 0.985 | locus YER016W, strain bim1, active compounds read low 1.01 | locus YER110C, active compounds read low 0.999 | locus YER111C, strain swi4, active compounds read low 0.983 | locus YER155C, strain BEM2 (second series), active compounds read low 0.933 | locus YER155C, strain BEM2, active compounds read low 1.01 | locus YER167W, strain BCK2, active compounds read low 1.01 | locus YFR010W, strain ubp6, active compounds read low 0.931 | locus YGL078C, strain dbp3, active compounds read low 1 | locus YGL086W, strain mad1, active compounds read low 0.994 | locus YGL167C, strain pmr1, active compounds read low 0.981 | locus YGL173C, strain kem1, active compounds read low 0.982 | locus YGL227W, strain vid30, active compounds read low 0.959 | locus YGL240W, strain doc1, active compounds read low 0.97 | locus YGL248W, strain PDE1, active compounds read low 1.01 | locus YGL253W, strain hxk2, active compounds read low 0.97 | locus YGR078C, strain PAC10, active compounds read low 1 | locus YGR135W, strain pre9, active compounds read low 0.979 | locus YGR229C, strain SMI1, active compounds read low 1.01 | locus YGR252W, strain gcn5, active compounds read low 0.981 | locus YHR013C, strain ard1, active compounds read low 0.886 | locus YHR027C, strain rpn1, active compounds read low 0.976 | locus YHR030C, strain SLT2, active compounds read low 1.01 and 1.05 | locus YHR079C, strain IRE1 (second series), active compounds read low 0.987 | locus YHR079C, strain IRE1, active compounds read low 1.07 | locus YHR094C, strain hxt1, active compounds read low 1 | locus YHR129C, strain ARP1, active compounds read low 1.01 | locus YHR142W, strain chs7, active compounds read low 0.95 | locus YHR200W, strain rpn10, active compounds read low 1 | locus YIL066C, strain RNR3, active compounds read low 1.01 | locus YIL073C, strain SPO22, active compounds read low 1.31 | locus YIL125W, strain kgd1, active compounds read low 1.01 | locus YIR030C, strain dcg1, active compounds read low 1 | locus YJL092W, strain hpr5, active compounds read low 0.956 | locus YJL095W, strain BCK1 (second series), active compounds read low 0.979 | locus YJL095W, strain BCK1, active compounds read low 0.982 and 1.04 | locus YJL115W, strain asf1, active compounds read low 0.961 | locus YJL129C, strain trk1, active compounds read low 0.927 | locus YJL134W, strain LCB3, active compounds read low 1.01 | locus YJL154C, strain vps35, active compounds read low 0.954 | locus YJL164C, strain tpk1, active compounds read low 1 | locus YJL166W, strain qcr8, active compounds read low 0.944 | locus YJL168C, strain set2, active compounds read low 1 | locus YJL187C, strain SWE1 (second series), active compounds read low 0.982 | locus YJR043C, strain POL32, active compounds read low 0.992 | locus YJR066W, strain TOR1, active compounds read low 0.994
